# Source: PubChem BioAssay (NCATS)
# Where “and” joins values, the source holds several entries; their conditions need not be identical. Equal entries are not always repeated. Results filed as inconclusive are left out. Calls of active or inactive are those of the source. Unless noted, the call rests on the fitted dose curve.
# Key:
# [1] = qHTS assay for small molecule agonists of retinoid X receptor alpha signaling (AID 588544); conditions: HEK293T RXRa-UAS-bla, beta-lactamase reporter, 18 h; 530 nm emission;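 on activation: 0% = DMSO basal wells and 100% = reference agonist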
# [2] = biological target: Retinoic acid receptor RXR-alpha (Homo sapiens) (UniProt P19793); experiment: as above; conditions: HEK293T RXRa-UAS-bla, beta-lactamase reporter, 18 h; series mostly up to 76.7 µM
# Sequence of Retinoic acid receptor RXR-alpha (Homo sapiens) (P19793 whole entry, looked up): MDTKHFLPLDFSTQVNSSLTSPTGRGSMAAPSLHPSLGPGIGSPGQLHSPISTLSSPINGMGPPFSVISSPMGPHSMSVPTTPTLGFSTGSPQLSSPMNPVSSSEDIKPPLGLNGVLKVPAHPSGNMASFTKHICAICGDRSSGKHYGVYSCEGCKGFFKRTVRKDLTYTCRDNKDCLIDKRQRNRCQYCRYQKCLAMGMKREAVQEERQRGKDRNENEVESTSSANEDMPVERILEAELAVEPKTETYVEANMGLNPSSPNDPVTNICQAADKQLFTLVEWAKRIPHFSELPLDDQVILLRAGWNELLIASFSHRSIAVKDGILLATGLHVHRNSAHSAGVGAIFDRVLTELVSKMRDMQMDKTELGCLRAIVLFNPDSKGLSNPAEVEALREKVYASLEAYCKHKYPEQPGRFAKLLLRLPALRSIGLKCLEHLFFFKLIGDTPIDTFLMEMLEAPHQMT
# [3] = biological target: Thyroid hormone receptor beta (Homo sapiens) (UniProt P10828); experiment: qHTS assay for small molecule agonists of thyroid hormone receptor beta signaling (AID 588545); conditions: TR-UAS-bla GripTite HEK 293, beta-lactamase ratio, agonist mode, 18 h, percent of T3 response, DMSO as zero; series mostly up to 76.7 µM;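 further: 0% = DMSO only and 100% = 10 nM T3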
# Sequence of Thyroid hormone receptor beta (Homo sapiens) (P10828 whole entry, looked up): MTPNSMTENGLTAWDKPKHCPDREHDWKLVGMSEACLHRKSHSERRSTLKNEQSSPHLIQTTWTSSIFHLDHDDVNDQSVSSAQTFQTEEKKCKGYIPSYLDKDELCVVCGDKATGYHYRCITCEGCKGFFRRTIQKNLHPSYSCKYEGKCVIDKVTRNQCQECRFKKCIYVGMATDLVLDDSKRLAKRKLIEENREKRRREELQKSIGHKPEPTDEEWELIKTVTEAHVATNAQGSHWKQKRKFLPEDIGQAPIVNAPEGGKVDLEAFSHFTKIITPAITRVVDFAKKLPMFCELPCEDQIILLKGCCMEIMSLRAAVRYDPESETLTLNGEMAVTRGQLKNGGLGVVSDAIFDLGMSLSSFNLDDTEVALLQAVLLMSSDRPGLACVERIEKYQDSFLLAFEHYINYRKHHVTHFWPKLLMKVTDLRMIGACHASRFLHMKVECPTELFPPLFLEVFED
# In short: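 Compounds were tested as agonists in TR-UAS-bla-GripTite HEK 293 cells. After 18 hrs at 37 C, CCF4 substrate was added and fluorescence read after 2 hrs at room temperature.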
# [4] = qHTS assay for small molecule antagonists of retinoid X receptor alpha signaling (AID 588546; active means well fitted inhibition curve with a large enough effect in the signal ratio, with a control signal flat, not every such curve was filed as active; the % refers to the signal ratio;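 further: cells stimulated with 9-cis-retinoic acid as agonist; on the % scale 0 is the no-effect control and ±100 the full control effect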); conditions: HEK293T RXRa-UAS-bla, beta-lactamase ratio, antagonist mode; measured here: W530 green channel, cytotoxicity proxy
# In short: (§1)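 Beta-lactamase reporter inhibition, read as CCF4 fluorescence ratio (ex 405, em 460/530 nm) after 2 h at RT. HEK293T UAS-bla cells, 2500/well, were stimulated with 9-cis-RA at 500 or 100 nM final alongside test compound for 18 h at 37 C.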
# [5] = biological target: Retinoic acid receptor RXR-alpha (Homo sapiens) (UniProt P19793); experiment: as above; conditions: HEK293T RXRa-UAS-bla, beta-lactamase ratio, antagonist mode
# In short: as §1
# [6] = biological target: Thyroid hormone receptor beta (Homo sapiens) (UniProt P10828); experiment: qHTS assay for small molecule antagonists of thyroid hormone receptor beta signaling (AID 588547; active means well fitted inhibition curve with a large enough effect in the signal ratio, with a control signal flat, not every such curve was filed as active; the % refers to the signal ratio;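 further: cells stimulated with 0.4 nM T3 agonist during compound exposure; on the % scale 0 is the no-effect control and ±100 the full control effect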); conditions: TR-UAS-bla HEK293, beta-lactamase ratio, antagonist mode, 18 h
# In short: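 TR-UAS-bla GripTite HEK293 cells in 2% charcoal/dextran FBS medium were preincubated 4 h at 37 C, given compound (0.59 nM to 92 uM) plus 0.4 nM T3 (final) for 18 h, then CCF4 for 2 h at RT; Hill fit gave IC50.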
# [7] = biological target: Voltage-gated inwardly rectifying potassium channel KCNH2 (Homo sapiens) (UniProt Q12809); experiment: qHTS Assay for Small Molecule Inhibitors of the Human hERG Channel Activity (AID 588834; active means well fitted inhibition curve with a large enough effect;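 further: lower thallium flux fluorescence means stronger hERG block; nearly all actives have a fitted effect of over 50% in size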; further: potency means the concentration at half of the fitted maximal effect); conditions: U2OS BacMam hERG, FluxOR thallium flux fluorescence; series mostly up to 92.2 µM
# Sequence of Voltage-gated inwardly rectifying potassium channel KCNH2 (Homo sapiens) (Q12809 whole entry, looked up): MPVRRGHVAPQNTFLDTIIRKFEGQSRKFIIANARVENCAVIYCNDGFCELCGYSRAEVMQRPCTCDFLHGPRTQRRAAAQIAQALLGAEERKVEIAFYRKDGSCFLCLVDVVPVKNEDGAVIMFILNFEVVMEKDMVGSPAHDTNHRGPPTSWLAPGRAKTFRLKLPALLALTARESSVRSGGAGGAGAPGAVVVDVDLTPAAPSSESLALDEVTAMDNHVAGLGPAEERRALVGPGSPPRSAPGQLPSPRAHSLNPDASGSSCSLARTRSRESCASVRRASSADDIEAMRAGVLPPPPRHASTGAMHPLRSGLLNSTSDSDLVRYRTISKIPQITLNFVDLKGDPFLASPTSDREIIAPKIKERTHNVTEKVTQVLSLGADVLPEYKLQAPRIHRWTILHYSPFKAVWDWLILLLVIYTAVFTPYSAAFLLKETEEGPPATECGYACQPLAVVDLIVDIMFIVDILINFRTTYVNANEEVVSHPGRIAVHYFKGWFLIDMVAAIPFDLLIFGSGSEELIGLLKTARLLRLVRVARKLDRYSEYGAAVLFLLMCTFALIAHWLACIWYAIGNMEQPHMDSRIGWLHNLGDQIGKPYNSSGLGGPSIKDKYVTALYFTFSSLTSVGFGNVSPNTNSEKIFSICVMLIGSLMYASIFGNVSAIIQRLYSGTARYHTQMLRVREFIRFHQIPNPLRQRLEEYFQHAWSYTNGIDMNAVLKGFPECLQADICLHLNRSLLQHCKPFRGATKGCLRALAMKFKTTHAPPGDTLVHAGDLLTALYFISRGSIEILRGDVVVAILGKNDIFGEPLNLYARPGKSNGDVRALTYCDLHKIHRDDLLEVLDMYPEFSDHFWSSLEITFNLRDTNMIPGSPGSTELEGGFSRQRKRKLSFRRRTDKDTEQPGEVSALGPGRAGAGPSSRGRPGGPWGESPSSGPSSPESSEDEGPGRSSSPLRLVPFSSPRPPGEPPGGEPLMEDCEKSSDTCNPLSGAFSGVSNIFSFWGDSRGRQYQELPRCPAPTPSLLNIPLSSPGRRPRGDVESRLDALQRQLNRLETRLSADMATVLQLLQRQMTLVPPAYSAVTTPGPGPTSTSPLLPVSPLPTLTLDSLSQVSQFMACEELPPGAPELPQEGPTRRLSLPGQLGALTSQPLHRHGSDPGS
# In short: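 Blockade is seen as reduced FluxOR thallium-flux fluorescence in U2OS cells expressing hERG from a BacMam construct, in Opti-MEM with 2% FCS. Concentration-response data fitted to the Hill equation for AC50.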
# [8] = qHTS assay for small molecule agonists of the antioxidant response element (ARE) signaling pathway (AID 651741; active means well fitted activation curve with a large enough effect in the signal ratio; the % refers to the signal ratio; further: % of control where 0% means no effect); conditions: HepG2 ARE-bla reporter, beta-lactamase FRET ratio, 16 h; series mostly up to 96 µM
# In short: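 ARE-bla HepG2 cells (beta-lactamase reporter under ARE control) were plated at 2,000 cells/well, preincubated 5 h at 37 C/5% CO2, then treated with DMSO-dissolved compounds for 16 h at 37 C; LiveBLAzer B/G FRET substrate added, fluorescence read after 2 h at room temperature.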
# [9] = qHTS assay for small molecule activators of the p53 signaling pathway (AID 651743; active means well fitted activation curve with a large enough effect in the signal ratio, not every such curve was filed as active; the % refers to the signal ratio; further: % of control where 0% means no effect); conditions: HCT-116 p53RE-bla, beta-lactamase FRET ratio, 16 h; stronger effect = higher value
# In short: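 p53RE-bla HCT-116 cells with a stably integrated beta-lactamase reporter under p53 response elements were plated, rested 5 hours at 37 C/5% CO2, then exposed to compounds in DMSO for 16 hours at 37 C. LiveBLAzer B/G FRET substrate was read after 2 hours at room temperature.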
# [10] = qHTS assay for small molecule activators of the nuclear factor-kappa B (NF-kB) signaling pathway (AID 651749; active means well fitted activation curve with a large enough effect in the signal ratio; the % refers to the signal ratio; further: % of control where 0% means no effect); conditions: NF-kB-bla ME-180 cells, beta-lactamase FRET ratio, 16 h; stronger effect = higher value
# In short: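 ME-180 cells stably carrying a beta-lactamase reporter under an NF-kB response element were exposed to compound or DMSO vehicle for 16 hr at 37C, 5% CO2. Pathway activation was read by FRET, since reporter expression disrupts FRET.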
SMILES,max response [1],outcome [2],outcome [3],max response [4],max response [5],activity change % (negative = inhibition) [6],Potency [7],Potency [8],activation [9],activation [10]
C=C(C)C(N)=O,-0.693%,inactive,inactive,-10.5%,23.8% (inactive),-24.4% (inactive),inactive,inactive,-2.66% (inactive),-0.276% (inactive)
CCCCC(C=O)CC (configuration not stated),4.08%,inactive,inactive,2.69%,7.22% (inactive),14.6% (inactive),inactive,inactive,,-0.855% (inactive)
O=C(O)c1ccccc1C(=O)O,13.6%,inactive,inactive,4.98%,-5% (inactive),0.364% (inactive),inactive,,-2.08% (inactive),
O=C(O)c1ccc(C(=O)O)cc1,-16.5% and -21.7%,inactive,inactive,-3.66% and -13.6%,1.97% (inactive) and -1.47% (inactive),-2.68% (inactive) and 4.87% (inactive),inactive,inactive,,0.423% (inactive) and -1.36% (inactive)
CC(=O)Nc1ccccc1C,-2.35%,inactive,inactive,-11.2%,2.75% (inactive),4.18% (inactive),inactive,inactive,0.555% (inactive),-0.805% (inactive)
CCCCCCC(=O)O,-3.5%,inactive,inactive,-1.09%,7.92% (inactive),-7.74% (inactive),inactive,,-5.16% (inactive),
O=C1CCC(=O)O1,8.02%,inactive,inactive,-8.25%,-2.46% (inactive),-21.6% (inactive),inactive,,0.572% (inactive),
O=C(O)c1ccccc1Cl,0.58%,inactive,inactive,6.35%,2.61% (inactive),-4.08% (inactive),inactive,inactive,-4.07% (inactive),-0.473% (inactive)
N#Cc1ccccc1,-9.04%,inactive,inactive,0.37%,1.5% (inactive),1.08% (inactive),inactive,inactive,-1.56% (inactive),0.786% (inactive)
O=C(O)c1c(Cl)cccc1Cl,-13.5%,inactive,inactive,2.22%,13.3% (inactive),3.89% (inactive),inactive,,-0.426% (inactive),
O=Cc1c(Cl)cccc1Cl,3.02%,inactive,inactive,-5.87%,-1.18% (inactive),-16.1% (inactive),inactive,inactive,-2.41% (inactive),-0.578% (inactive)
NC(=O)c1cccc([N+](=O)[O-])c1,2.13%,inactive,inactive,-10.9%,-6.67% (inactive),12.3% (inactive),inactive,,8.78% (inactive),
OC(CCl)CCl,-16.7%,inactive,inactive,-12.4%,-2.39% (inactive),2.68% (inactive),inactive,inactive,,1.2% (inactive)
COc1cccc2sc(N)nc12,2.8%,inactive,inactive,-11.1%,-10.9% (inactive),-20.5% (inactive),inactive,inactive,,0.198% (inactive)
C/C=C(/C)C#N,-23.6%,inactive,inactive,0.293%,32% (inactive),15% (inactive),inactive,inactive,-0.853% (inactive),-0.053% (inactive)
c1ccsc1,-5.29%,inactive,inactive,-0.2%,-6.87% (inactive),-13.7% (inactive),inactive,inactive,1.47% (inactive),0.633% (inactive)
CC(C)CCOC(=O)/C=C/c1ccccc1,7.69%,inactive,inactive,5.75%,-10.7% (inactive),-18.5% (inactive),22.4 µM (active),,1.36% (inactive),
Cc1c(N)cccc1[N+](=O)[O-],-2.78%,inactive,inactive,-6.48%,-2.95% (inactive),-5.59% (inactive),inactive,,-0.892% (inactive),
CC(C)=CCl,6.48%,inactive,inactive,-7.86%,7.55% (inactive),-1.53% (inactive),inactive,inactive,,0.211% (inactive)
CCCCC(CC)COCC1CO1 (configuration not stated),-2.88%,inactive,inactive,2.35%,9.33% (inactive),1.98% (inactive),inactive,inactive,,0.588% (inactive)
O=C(O)CNC(=O)c1ccc(CO)o1,-18.2%,inactive,inactive,2.84%,-8.36% (inactive),-8.36% (inactive),inactive,,-3.47% (inactive),
NC(=S)NNC(N)=S,-14.7% and -3.73%,inactive,inactive,-7.09%,-19.9% (inactive),-0.459% (inactive) and 12.6% (inactive),inactive,inactive,1.05% (inactive) and -1.18% (inactive),-0.0609% (inactive) and -1.04% (inactive)
Cc1ccccc1C=O,-10.4%,inactive,inactive,9.24%,9.95% (inactive),20.8% (inactive),inactive,,3.12% (inactive),
CCOC(=O)OCC,-14.7%,inactive,inactive,10.9%,-0.211% (inactive),5.41% (inactive),inactive,inactive,,-0.0369% (inactive)
COc1ccc(N)c(C)c1,-12.9%,inactive,inactive,-2.69%,8.01% (inactive),-12.3% (inactive),inactive,inactive,,-0.857% (inactive)
Cc1c(C(=O)O)cccc1[N+](=O)[O-],-9.97%,inactive,inactive,-4.5%,-1.44% (inactive),12.8% (inactive),inactive,,1.1% (inactive),
Clc1ccc(Cl)c(Cl)c1Cl,-17% and 0.458%,inactive,inactive,6.74% and -2.64%,10.9% (inactive) and -11.3% (inactive),26.9% (inactive),inactive,inactive,,0.56% (inactive) and -0.536% (inactive)
C=Cc1ccccc1C=C,-7.36%,inactive,inactive,-3.83%,-4.16% (inactive),-4.38% (inactive),inactive,,-1.45% (inactive),
N#CC1(O)CCCCC1,4.69%,inactive,inactive,-4.06%,2.71% (inactive),-16% (inactive),inactive,,,-2.59% (inactive)
